According to PubChem BioAssay (NCATS):
Values joined by “and” are separate entries in the source; they are usually repeats but may differ in a detail not shown here. Equal values may be shown once. Inconclusive results are not listed. A structure can be active in one record and inactive in another. Active and inactive are the calls of the source. Unless noted, the call rests on the fitted dose curve; in most records, active means well fitted curve in the direction sought with a large enough effect; inconclusive means small, poorly fitted or top-dose-only effect, or another doubt; inactive means no such curve, though single readings can be large; an effect the other way counts as inactive or inconclusive.

How the values were obtained:
[1] = Cell Viability - HepG2 (AID 433; calls by dose curve;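 further: cells exposed to compound for 40 hours; potency for ATP loss meaning cytotoxicity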); conditions: qHTS
How it was run: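 HepG2 cells, 1500 per well, treated 40 hr at 37 °C in complete medium; viability from intracellular ATP by CellTiter-Glo luminescence. Normalized to DMSO and 100 uM tamoxifen; AC50 from Hill fit of qHTS concentration-response.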

[2] = target: Cytochrome P450 3A4 (Homo sapiens) (UniProt P08684); experiment: qHTS Assay for Inhibitors and Substrates of Cytochrome P450 3A4 (AID 884); conditions: recombinant CYP3A4, Luciferin-PPXE luminescence; series mostly up to 57.1 µM; further: nearly all actives have a fitted effect of over 50% in size
How it was run: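 Luminescent readout of luciferin produced by CYP3A4 (20 nM) dealkylation of Luciferin-PPXE, 25 uM (its KM). NADPH-driven reaction ran 60 min at RT after 10 min compound preincubation; data scaled to 57 uM ketoconazole as 100% inhibition.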

[3] = Cell Viability - LYMP2-001 (AID 921); conditions: LYMP2-001 lymphoblastoid cell viability; series mostly up to 92.2 µM; further: nearly all actives have a fitted effect of over 70% in size
How it was run: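 Human lymphoblastoid LYMP2-001 cells, 2500 per well, in complete medium, treated 24 h at 37 C. Viability from cellular ATP by CellTiter-Glo luminescence; AC50 from Hill-equation fits of qHTS concentration-response.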

[4] = MultiTox-Fluor Cytotoxicity Assay - LYMP1-001 - Live Cells (AID 947); conditions: LYMP1-001 lymphoblastoid cells, live-cell protease fluorescence viability; series mostly up to 92.2 µM
[5] = MultiTox-Fluor Cytotoxicity Assay - LYMP1-003 - Dead Cells (AID 961); conditions: LYMP1-003 lymphoblastoid cells, dead-cell protease fluorescence; series mostly up to 92.2 µM;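 further: cells exposed to compound for 16 h at 37 °C; nearly all actives have a fitted effect of over 70% in size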
How it was run: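 Acute toxicity is scored as increased dead-cell protease activity in human lymphoblastoid LYMP1-003 cells after 16 h compound exposure in complete culture medium. Activity is normalized to DMSO basal and 15 uM tetraoctylammonium bromide as full response.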

[6] = Cell Viability - LYMP2-005 (AID 967); conditions: LYMP2-005 lymphoblastoid cell viability; series mostly up to 92.2 µM
How it was run: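 Human lymphoblastoid LYMP2-005 cells, 2,500 per well in complete medium, rested 5 h at 37C then compound-treated 24 h at 37C. Intracellular ATP read by CellTiter-Glo luminescence after 30 min at room temperature; AC50 from Hill-equation fits of concentration-response data.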

[7] = Cell Viability - LYMP2-009 (AID 968); conditions: LYMP2-009 lymphoblastoid cell viability; series mostly up to 92.2 µM; further: nearly all actives have a fitted effect of over 55% in size
[8] = Cell Viability - LYMP2-011 (AID 969); conditions: LYMP2-011 lymphoblastoid cells viability; series mostly up to 92.2 µM;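 further: cells exposed to compound for 24 hours; nearly all actives have a fitted effect of over 60% in size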
How it was run: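 Luminescent ATP read-out (CellTiter-Glo, 30 min RT) after 24 hr compound exposure at 37 C in human lymphoblastoid cells, 2500 cells/well. Decreasing ATP indicates cytotoxicity; AC50 from standard Hill fit.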

[9] = Cell Viability - LYMP2-021 (AID 974); conditions: LYMP2-021 lymphoblastoid cells viability; series mostly up to 92.2 µM;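 further: compound exposure lasts 24 hours at 37 °C; nearly all actives have a fitted effect of over 55% in size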
How it was run: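 ATP luminescence (CellTiter-Glo, 30 min RT) after 24 h compound exposure at 37 C; 2500 human lymphoblastoid cells/well, 5 h settle beforehand. Cytotoxicity = concentration-dependent ATP drop, AC50 by Hill fit.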

[10] = Cell Viability - LYMP2-025 (AID 976); conditions: LYMP2-025 lymphoblastoid cell viability; series mostly up to 92.2 µM
How it was run: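 CellTiter-Glo luminescence (cellular ATP) after 24 h compound exposure at 37 C; LYMP2-025 human lymphoblastoid cells, 2500/well, complete medium. Tetraoctylammonium bromide positive control. AC50 by Hill equation fit of qHTS concentration-response.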

[11] = Cell Viability - LYMP2-002 (AID 977); conditions: LYMP2-002 lymphoblastoid cell viability, qHTS; series mostly up to 92.2 µM
How it was run: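 In this qHTS viability screen, 2500 human lymphoblastoid cells per well receive compound for 24 hr at 37 C, and luciferase-based ATP luminescence gives the viability signal. Tetraoctylammonium bromide serves as positive control.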

[12] = Cell Viability - LYMP2-006 (AID 978); conditions: LYMP2-006 lymphoblastoid cell viability, qHTS; series mostly up to 92.2 µM;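 further: cells exposed to compound for 24 hours; nearly all actives have a fitted effect of over 60% in size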
How it was run: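 Human lymphoblastoid cells (LYMP2-006), 2500/well in complete medium, were treated with compound for 24 hr at 37 C. Cellular ATP was read by CellTiter-Glo luminescence after 30 min, and AC50 values came from Hill-equation fits of concentration-response data.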

[13] = Cell Viability - LYMP2-007 (AID 979); conditions: LYMP2-007 lymphoblastoid cell viability; series mostly up to 92.2 µM;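 further: cells exposed to compound for 24 h before reading; nearly all actives have a fitted effect of over 60% in size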
How it was run: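 qHTS cytotoxicity: 2500 cells/well, 5 hr 37 C settle, compound 24 hr 37 C, CellTiter-Glo 30 min RT, luminescence. Decrease in ATP = toxicity. AC50 by standard Hill equation; tetraoctylammonium bromide positive control.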

[14] = Cell Viability - LYMP2-010 (AID 981); conditions: LYMP2-010 lymphoblastoid cell viability, qHTS; series mostly up to 92.2 µM;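 further: cells exposed to compound for 24 hours at 37 °C; nearly all actives have a fitted effect of over 55% in size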
How it was run: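 qHTS cytotoxicity, 1536-well: 2500 cells/well, 5 hr settle, 24 hr compound at 37 C, CellTiter-Glo 30 min RT, luminescence read. Decrease in ATP = toxicity; AC50 via standard Hill equation. Positive control tetraoctylammonium bromide.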

[15] = Cell Viability - LYMP2-012 (AID 982); conditions: LYMP2-012 lymphoblastoid cell viability qHTS; series mostly up to 92.2 µM;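 further: cellular ATP by luciferase luminescence where a drop means cytotoxicity; cells exposed to compound for one day before reading; nearly all actives have a fitted effect of over 55% in size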
[16] = Cell Viability - LYMP2-020 (AID 986); conditions: series mostly up to 92.2 µM; further: nearly all actives have a fitted effect of over 55% in size
How it was run: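 qHTS, 2500 cells/well; 5 hr then 24 hr compound exposure, 37 C; CellTiter-Glo luminescence after 30 min RT; ATP decrease taken as cytotoxicity; AC50 via Hill equation; tetraoctylammonium bromide positive control.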

[17] = Cell Viability - LYMP2-022 (AID 987); conditions: LYMP2-022 lymphoblastoid cell viability; series mostly up to 92.2 µM; further: nearly all actives have a fitted effect of over 55% in size
How it was run: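 Luminescent ATP read-out (CellTiter-Glo, 30 min, RT) after 24 hr, 37 C compound exposure of 2500 human lymphoblastoid cells/well in complete medium. Cytotoxicity taken as concentration-dependent ATP loss; AC50 from standard Hill equation.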

[18] = Cell Viability - LYMP2-024 (AID 988); conditions: LYMP2-024 lymphoblastoid cell viability; series mostly up to 92.2 µM; further: nearly all actives have a fitted effect of over 60% in size
How it was run: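 ATP-based luminescence (CellTiter-Glo, 30 min RT) after 24 h compound exposure at 37 C of 2500 lymphoblastoid cells/well; decrease in ATP taken as cytotoxicity. qHTS concentration-response fitted to standard Hill equation for AC50.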

[19] = Cell Viability - LYMP1-002 - Assay at 24 hr (AID 993); conditions: LYMP1-002 lymphoblastoid cells viability; series mostly up to 92.2 µM
How it was run: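 CellTiter-Glo luminescence (intracellular ATP) after 24 h compound exposure, 37 C, in LYMP1-002 human lymphoblastoid cells; decreased ATP taken as cytotoxicity. AC50 from standard Hill fit of concentration-response curves.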

[20] = qHTS assay for small molecule disruptors of the mitochondrial membrane potential - 5 hr assay (AID 651755; calls by dose curve; further: nearly all actives have a fitted effect of over 40% in size); conditions: JC-1-type ratio dye; series mostly up to 92.2 µM
How it was run: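 Seed HepG2 overnight, add compound, incubate 5 hr at 37C and 5% CO2, stain 30 min with Mito-MPS, then measure monomer (490/535 nm) and aggregate (540/590 nm) fluorescence.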
Potency means the concentration at half of the fitted maximal effect.

Cytochrome P450 3A4 (Homo sapiens), sequence (P08684 whole entry, looked up): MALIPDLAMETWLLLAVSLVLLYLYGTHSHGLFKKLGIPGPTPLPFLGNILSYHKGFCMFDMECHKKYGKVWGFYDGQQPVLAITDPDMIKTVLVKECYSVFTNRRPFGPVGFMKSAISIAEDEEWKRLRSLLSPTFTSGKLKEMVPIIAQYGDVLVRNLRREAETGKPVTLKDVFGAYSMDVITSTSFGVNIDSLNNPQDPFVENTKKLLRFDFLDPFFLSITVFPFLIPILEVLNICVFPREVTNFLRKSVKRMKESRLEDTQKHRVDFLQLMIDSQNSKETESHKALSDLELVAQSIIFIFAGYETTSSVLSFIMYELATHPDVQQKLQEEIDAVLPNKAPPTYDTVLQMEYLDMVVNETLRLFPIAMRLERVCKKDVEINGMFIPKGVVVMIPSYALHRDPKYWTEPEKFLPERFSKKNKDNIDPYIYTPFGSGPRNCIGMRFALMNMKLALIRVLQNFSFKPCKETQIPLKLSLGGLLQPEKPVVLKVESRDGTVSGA

Compound | Potency [1] | Potency [2] | Potency [3] | Potency [4] | Potency [5] | Potency [6] | Potency [7] | Potency [8] | Potency [9] | Potency [10] | Potency [11] | Potency [12] | Potency [13] | Potency [14] | Potency [15] | Potency [16] | Potency [17] | Potency [18] | Potency [19] | Potency [20]
O=C(O)C1C(C(=O)O)C2(Cl)C(Cl)=C(Cl)C1(Cl)C2(Cl)Cl (stereo unspecified) | > 92 µM (inactive) | inactive | inactive | inactive | inactive | inactive | inactive | inactive | inactive | inactive | inactive | inactive | inactive | inactive | inactive | inactive | inactive | inactive | inactive | inactive
O=C(CCl)c1ccccc1 | – | inactive | 7.94 µM (active) | – | 31.6 µM (active) | 10 µM (active) | 10 µM (active) | 12.6 µM (active) | 10 µM (active) | 12.6 µM (active) | 12.6 µM (active) | 12.6 µM (active) | 10 µM (active) | 7.94 µM (active) | 10 µM (active) | 7.94 µM (active) | 6.31 µM (active) | 7.94 µM (active) | – | inactive
CC(C)CC(C)Nc1ccc(Nc2ccccc2)cc1 (stereo unspecified) | > 92 µM (inactive) | – | 15.8 µM (active) | – | 50.1 µM (active) | 31.6 µM (active) | – | 50.1 µM (active) | 50.1 µM (active) | – | 39.8 µM (active) | 39.8 µM (active) | 39.8 µM (active) | 39.8 µM (active) | 39.8 µM (active) | 39.8 µM (active) | 31.6 µM (active) | 25.1 µM (active) | 39.8 µM (active) | –
C[C@@H]1CC[C@@]2(OC1)O[C@H]1[C@@H](O)[C@H]3[C@@H]4CC[C@H]5C[C@@H](O[C@@H]6O[C@H](CO)[C@H](O[C@@H]7O[C@H](CO)[C@@H](O)[C@H](O[C@@H]8OC[C@@H](O)[C@H](O)[C@H]8O)[C@H]7O[C@@H]7O[C@H](CO)[C@@H](O)[C@H](O[C@@H]8O[C@H](CO)[C@@H](O)[C@H](O)[C@H]8O)[C@H]7O)[C@H](O)[C@H]6O)[C@H](O)C[C@]5(C)[C@H]4CC[C@]3(C)[C@H]1[C@@H]2C | 11.9 µM (active) | inactive | 10 µM (active) | 12.6 µM (active) | 10 µM (active) | 15.8 µM (active) | 12.6 µM (active) | 20 µM (active) | 15.8 µM (active) | 25.1 µM (active) | 25.1 µM (active) | 20 µM (active) | 25.1 µM (active) | 20 µM (active) | 15.8 µM (active) | 12.6 µM (active) | 15.8 µM (active) | 12.6 µM (active) | 7.94 µM (active) | 26.6 µM (active)
[CH3][Hg][Cl] | 31.7 µM (active) | inactive | 1.58 µM (active) | 39.8 µM (active) | – | – | 5.01 µM (active) | 3.98 µM (active) | 3.16 µM (active) | 7.94 µM (active) | 7.94 µM (active) | 5.01 µM (active) | 3.98 µM (active) | 1.58 µM (active) | 3.16 µM (active) | 2.51 µM (active) | 2.51 µM (active) | 2 µM (active) | 39.8 µM (active) | 66.8 µM (active)
Nc1ccccc1C(=O)OCCc1ccccc1 | > 92 µM (inactive) | – | inactive | inactive | inactive | inactive | inactive | inactive | inactive | inactive | inactive | inactive | inactive | inactive | inactive | inactive | inactive | inactive | inactive | inactive
O=C1C2(Cl)C3(Cl)C4(Cl)C(Cl)(Cl)C5(Cl)C3(Cl)C1(Cl)C5(Cl)C24Cl (stereo unspecified) | 31.3 µM (active) and 59.3 µM (active) | 10 µM (active) and 15.8 µM (active) | inactive and 39.8 µM (active) | 39.8 µM (active) and 50.1 µM (active) | 31.6 µM (active) and 39.8 µM (active) | 39.8 µM (active) | 50.1 µM (active) | 63.1 µM (active) | – | – | – | 39.8 µM (active) and inactive | 39.8 µM (active) and 50.1 µM (active) | – | inactive | inactive | – | inactive | 31.6 µM (active) and 79.4 µM (active) | 4.22 µM (active) and 9.44 µM (active)
CC(=O)[O-].CC(=O)[O-].O.O.[Cd+2] | – | – | – | inactive | – | 31.6 µM (active) | – | – | 50.1 µM (active) | inactive | – | – | 39.8 µM (active) | 39.8 µM (active) | – | – | – | – | inactive | inactive
Oc1c(Br)c(Br)c(Br)c(Br)c1Br | > 92 µM (inactive) | inactive | inactive | inactive | inactive | inactive | inactive | inactive | inactive | inactive | inactive | inactive | – | – | inactive | inactive | inactive | inactive | inactive | 33.5 µM (active)
CCCCCCCCn1sccc1=O | – | 12.6 µM (active) | 2 µM (active) | 31.6 µM (active) | 7.94 µM (active) | 3.98 µM (active) | 5.01 µM (active) | 6.31 µM (active) | 3.98 µM (active) | 6.31 µM (active) | 6.31 µM (active) | 7.94 µM (active) | 2.51 µM (active) | 2.51 µM (active) | 3.98 µM (active) | 3.98 µM (active) | 2.51 µM (active) | 2.51 µM (active) | 12.6 µM (active) | inactive
C(=NC1CCCCC1)=NC1CCCCC1 | 3.31 µM (active) | inactive | – | inactive | inactive | inactive | – | – | – | – | – | – | – | – | – | – | – | – | inactive | inactive
